From PubChem
CYP2C19 act – activators of human cytochrome P450 2C19; P33261; recombinant CYP2C19, luciferin-H EGE luminescence; active compounds read high; 0 = fully inhibited enzyme, 1 = untreated enzyme; activation factor at 5 µM; 96,000 tested, under 10 active; AID 1025;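 active = activation factor of at least 2 at 5 µM in the primary screen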;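 also: 0 = wells with 2.5 mM tranylcypromine and 1 = vehicle-only wells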
PostGolgi ctrl – growth of the yeast control strain, post-Golgi counter-screen; efflux-deficient yeast background strain, growth absorbance A615, 16 h; inhibition, % at 10 µM; 98,000 tested, 5% active
CYP2C9 inh – blocks human cytochrome P450 2C9 | P11712 | CYP2C9 Supersomes, luciferin-H conversion, luminescence | inhibition, % at 5 µM | 96,000 tested, 20% active;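 active = blocking of liver enzyme CYP2C9 beyond about 50% at 5 µM, limit read from the data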
Target sequence (P11712 whole entry, looked up): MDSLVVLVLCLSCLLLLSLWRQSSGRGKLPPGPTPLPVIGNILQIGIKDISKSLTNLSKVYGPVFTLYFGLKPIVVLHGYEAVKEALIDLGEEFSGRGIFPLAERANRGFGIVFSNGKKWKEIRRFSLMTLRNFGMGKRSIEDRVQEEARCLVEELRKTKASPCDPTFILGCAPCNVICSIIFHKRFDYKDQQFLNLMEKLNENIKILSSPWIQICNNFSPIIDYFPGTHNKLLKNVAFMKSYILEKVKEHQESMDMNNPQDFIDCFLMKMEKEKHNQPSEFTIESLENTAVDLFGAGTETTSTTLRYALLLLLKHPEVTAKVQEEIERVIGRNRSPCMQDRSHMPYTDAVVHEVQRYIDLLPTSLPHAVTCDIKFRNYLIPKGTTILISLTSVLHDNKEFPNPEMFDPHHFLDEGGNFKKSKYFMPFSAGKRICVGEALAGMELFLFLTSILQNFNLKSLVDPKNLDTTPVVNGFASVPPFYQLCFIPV
CYP2C9 activ – CYP2C9 (human) activation. AID 1024. 96,000 tested, 1.4% active. P11712. activation factor at 5 µM. recombinant CYP2C9, luciferin-H conversion, luminescence; active compounds read high; factor 1 = untreated enzyme, 0 = blocked;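 active = activation factor of 2 or more for CYP2C9 at a 5 µM dose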;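 also: 0 = sulfaphenazole-blocked wells and 1 = vehicle-only wells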
PostGolgi yeast – growth inhibition of a yeast mutant, post-Golgi transport screen | AID 739 | 98,000 tested, 0.9% active | inhibition, % at 10 µM | post-Golgi transport phenotypic cell assay;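 also: yeast cells grown in 1536-well plates; yeast grown about 18 h at 30C before absorbance read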
CYP2C19 inhib – inhibitors of human CYP2C19; inhibition, % at 5 µM; AID 778; 96,000 tested, 21% active; CYP2C19 Supersomes, luciferin-H EGE luminescence, 30 min;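 active = CYP2C19 inhibition above a set limit at 5 µM in the primary screen, cut at about 50% in these data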;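 also: plate controls were negative control wells for no effect and 2.5 mM tranylcypromine positive control for full effect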
The depositor's hits bear a star. Hits are enriched below; roughly 32% of the tested compounds scored in any of these assays. Rule as the data show it, unless noted: active = inhibition above about 30%; inactive = the rest.

For Cc1ccc(C(N)=O)cc1S(=O)(=O)Nc1cccc(C)c1C the results were CYP2C19 act 0, PostGolgi ctrl 1, CYP2C9 inh 35, CYP2C9 activ 0.7, PostGolgi yeast -2 and CYP2C19 inhib 99*.
`CCN(CC)c1ncn(Cc2c(Cl)cccc2Cl)c2ncnc1-2` gave CYP2C19 act 0.6, PostGolgi ctrl 34*, CYP2C9 inh 36, CYP2C9 activ 0.6, PostGolgi yeast -36 and CYP2C19 inhib 35.
For O=C1CCCC2=C1C(c1c(Cl)nc3sccn13)C1=C(CCCC1=O)N2 the results were CYP2C19 act 0.7, CYP2C9 inh 35, CYP2C9 activ 0.7 and CYP2C19 inhib 27.
O=C(NCc1ccncc1)C1CCN(S(=O)(=O)Cc2ccccc2)CC1 was read as CYP2C19 act 0.6, PostGolgi ctrl 5, CYP2C9 inh 92*, CYP2C9 activ 0.1, PostGolgi yeast 1 and CYP2C19 inhib 44.
Screening CCOc1ccc(NC(=O)CN2C(=O)COc3ccc(Cl)cc32)cc1 returned CYP2C19 act 1, PostGolgi ctrl 10, CYP2C9 inh -9, CYP2C9 activ 1.1, PostGolgi yeast -2 and CYP2C19 inhib -2.
`CCN1CC=C2C(C#N)=C(N)C(C#N)(C#N)C(c3cc(Cl)ccc3Cl)C2C1` (stereo unspecified) gave CYP2C19 act 0.7, PostGolgi ctrl 0, CYP2C9 inh 59*, CYP2C9 activ 0.4, PostGolgi yeast 0 and CYP2C19 inhib 34.
`CNC(=O)c1sc(N2N=C3/C(=C/c4ccccc4)CCCC3C2c2ccccc2)nc1C` (stereo unspecified) gave CYP2C19 act 0.7, PostGolgi ctrl 22, CYP2C9 inh 34, CYP2C9 activ 0.7, PostGolgi yeast 1 and CYP2C19 inhib 33.
Screening Cc1noc(C)c1CSc1nnc(-c2ccncc2)n1-c1ccc(Cl)c(Cl)c1 returned CYP2C19 act 0.2, PostGolgi ctrl 8, CYP2C9 inh 59*, CYP2C9 activ 0.4, PostGolgi yeast -8 and CYP2C19 inhib 84*.
`O=C(NCc1ccc2c(c1)OCO2)c1cccc([N+](=O)[O-])c1` gave CYP2C19 act 0.1, PostGolgi ctrl -2, CYP2C9 inh 25, CYP2C9 activ 0.8, PostGolgi yeast 10 and CYP2C19 inhib 89*.
Screening Cn1c(SCC(=O)N2CCOCC2)nc2sc3c(c2c1=O)CCCC3 returned CYP2C19 act 0.4, PostGolgi ctrl 5, CYP2C9 inh 88*, CYP2C9 activ 0.1, PostGolgi yeast -5 and CYP2C19 inhib 60*.
Screening NCCCCCc1nnc(SC/C=C/c2ccccc2)o1 returned CYP2C19 act 0.9, PostGolgi ctrl 3, CYP2C9 inh 12, CYP2C9 activ 0.9, PostGolgi yeast -13 and CYP2C19 inhib 12.
For CCNC(=O)C1CC(=O)N(Cc2ccc(F)cc2)C(=Nc2ccc(OC)cc2)S1 (stereo unspecified) the results were CYP2C19 act 0.5, PostGolgi ctrl -2, CYP2C9 inh -56, CYP2C9 activ 1.6, PostGolgi yeast 1 and CYP2C19 inhib 55*.
Screening Cc1ccc(CNC(=O)Cn2c([N+](=O)[O-])cnc2C)cc1 returned CYP2C19 act 1, PostGolgi ctrl -1, CYP2C9 inh 0, CYP2C9 activ 1, PostGolgi yeast -8 and CYP2C19 inhib 3.
For Cc1cc(C)n(-c2nc3ccccc3c(=O)n2OCc2ccc(F)cc2)n1 the results were CYP2C19 act 0, PostGolgi ctrl 14, CYP2C9 inh 50*, CYP2C9 activ 0.5, PostGolgi yeast 1 and CYP2C19 inhib 99*.
For Fc1ccccc1CSc1nncn1NC/C=C/c1ccccc1 the results were CYP2C19 act 0.5, PostGolgi ctrl 0, CYP2C9 inh 18, CYP2C9 activ 0.8, PostGolgi yeast -5 and CYP2C19 inhib 53*.
`Nn1c(SCC(=O)Nc2ccc3c(c2)OCCO3)nnc1-c1ccccn1` gave CYP2C19 act 0.8, PostGolgi ctrl 4, CYP2C9 inh -21, CYP2C9 activ 1.2, PostGolgi yeast 17 and CYP2C19 inhib 18.
Screening Cc1ccc(C(=O)COC(=O)CCC(=O)Nc2cccc(Cl)c2)cc1[N+](=O)[O-] returned CYP2C19 act 0.8, PostGolgi ctrl 15, CYP2C9 inh -3, CYP2C9 activ 1, PostGolgi yeast -10 and CYP2C19 inhib 18.
O=C(CSc1nnc(-c2ccco2)n1-c1ccccc1)N1CCOCC1 was read as CYP2C19 act 1.1, PostGolgi ctrl 2, CYP2C9 inh -14, CYP2C9 activ 1.1, PostGolgi yeast -3 and CYP2C19 inhib -7.
`Cc1ccc(Nc2nc(N)nc(CN3CCN(C)CC3)n2)cc1` gave CYP2C19 act 1.2, PostGolgi ctrl -2, CYP2C9 inh -29, CYP2C9 activ 1.3, PostGolgi yeast -1 and CYP2C19 inhib -19.
Screening O=C(CN1CCN(c2ccccn2)CC1)Nc1ccccc1 returned CYP2C19 act 0.4, PostGolgi ctrl 3, CYP2C9 inh 32, CYP2C9 activ 0.7, PostGolgi yeast -4 and CYP2C19 inhib 56*.
`CC(=O)NC(C)C(=O)OCC(=O)Nc1ccc(Br)cc1` (stereo unspecified) gave CYP2C19 act 0.5, PostGolgi ctrl 5, CYP2C9 inh 16, CYP2C9 activ 0.8, PostGolgi yeast 6 and CYP2C19 inhib 54*.
`CCOc1ncccc1C(=O)OCCN1C(=O)c2ccccc2C1=O` gave CYP2C19 act 0.4, PostGolgi ctrl -2, CYP2C9 inh 15, CYP2C9 activ 0.9, PostGolgi yeast 2 and CYP2C19 inhib 59*.
O=C(CN1CCOCC1)Nc1cccc(C(=O)Nc2cccc(C(F)(F)F)c2)c1 was read as CYP2C19 act 0.8, PostGolgi ctrl 23, CYP2C9 inh 52*, CYP2C9 activ 0.5, PostGolgi yeast -11 and CYP2C19 inhib 25.
Screening Cc1noc(C)c1S(=O)(=O)N1CCC(C(=O)NCCC2=CCCCC2)CC1 returned CYP2C19 act 1, PostGolgi ctrl 5, CYP2C9 inh 6, CYP2C9 activ 0.9, PostGolgi yeast 6 and CYP2C19 inhib 0.
For CC(C)C(c1nnnn1CC1CCCO1)N1CCN(Cc2ccc3c(c2)OCO3)CC1 (stereo unspecified) the results were CYP2C19 act 0.9, PostGolgi ctrl 1, CYP2C9 inh 3, CYP2C9 activ 1, PostGolgi yeast 0 and CYP2C19 inhib 8.
Screening COc1ccc(S(=O)(=O)CCC(=O)O)cc1 returned CYP2C19 act 1, PostGolgi ctrl 34*, CYP2C9 inh -12, CYP2C9 activ 1.1, PostGolgi yeast 1 and CYP2C19 inhib 0.
For COc1ccc(OCC(=O)Sc2ccc(C)cc2)cc1 the results were CYP2C19 act 0.3, PostGolgi ctrl 0, CYP2C9 inh 30, CYP2C9 activ 0.7, PostGolgi yeast -11 and CYP2C19 inhib 68*.
